Columns and labels:
Assay in all cases: PBM binding z-score (relative to random genomic background probes); higher = stronger binding; sequences stand for … in GC…GCGATTGACAGCGTAGAATGAAGG
[1] = test system: PPARg:RXRa DBDmut IVT, anti-RXR (DBD mutation: RXRa K156A/R161A, NR concentration 270 nM, RXRa partner concentration 90 nM)
How it was run: (§1)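 Regression normalization was applied to scanned fluorescence from custom Agilent 4×180K protein-binding microarrays. Before scanning, arrays were incubated 1 h with ligand-free nuclear receptor dimers, and binding was detected with antibodies against each partner (one per run). Binding z-scores use the random background probes as reference.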

[2] = test system: PPARg:RXRa IVT, anti-PPARg (NR concentration 270 nM, RXRa partner concentration 90 nM)
How it was run: as §1

[3] = test system: PPARg DBDmut:RXRa IVT, anti-PPARg (DBD mutation: PPARg1 K132A/R137A, NR concentration 270 nM, RXRa partner concentration 90 nM)
How it was run: as §1

[4] = test system: PPARg DBDmut IVT, anti-PPARg (DBD mutation: PPARg1 K132A/R137A, NR concentration 270 nM)
How it was run: as §1

[5] = test system: PPARg homodimer (NR concentration 180 nM)
How it was run: as §1

[6] = test system: PXR:RXRa (NR concentration 270 nM, RXRa partner concentration 90 nM)
How it was run: as §1

[7] = test system: PXR homodimer (NR concentration 270 nM)
How it was run: as §1

[8] = test system: RARa:RXR (NR concentration 270 nM, RXRa partner concentration 90 nM)
How it was run: as §1

[9] = test system: RARa homodimer (NR concentration 270 nM)
How it was run: as §1

[10] = test system: RARb:RXRa (NR concentration 270 nM, RXRa partner concentration 90 nM)
How it was run: as §1

[11] = test system: RARb homodimer (NR concentration 270 nM)
How it was run: as §1

[12] = test system: RARg:RXRa (NR concentration 270 nM, RXRa partner concentration 90 nM)
How it was run: as §1

[13] = test system: RARg homodimer (NR concentration 270 nM)
How it was run: as §1

[14] = test system: RXRa DBDmut IVT, anti-RXR (DBD mutation: RXRa K156A/R161A, NR concentration 90 nM)
How it was run: as §1

[15] = test system: RXRa homodimer (NR concentration 180 nM)
How it was run: as §1

[16] = test system: THRa:RXRa (NR concentration 90 nM, RXRa partner concentration 90 nM)
How it was run: as §1

[17] = test system: THRa homodimer (NR concentration 90 nM)
How it was run: as §1

[18] = test system: VDR:RXRa (NR concentration 270 nM, RXRa partner concentration 90 nM)
How it was run: as §1

[19] = test system: VDR homodimer (NR concentration 270 nM)
How it was run: as §1

Sequence | PBM binding z-score [1] | PBM binding z-score [2] | PBM binding z-score [3] | PBM binding z-score [4] | PBM binding z-score [5] | PBM binding z-score [6] | PBM binding z-score [7] | PBM binding z-score [8] | PBM binding z-score [9] | PBM binding z-score [10] | PBM binding z-score [11] | PBM binding z-score [12] | PBM binding z-score [13] | PBM binding z-score [14] | PBM binding z-score [15] | PBM binding z-score [16] | PBM binding z-score [17] | PBM binding z-score [18] | PBM binding z-score [19]
CGAACGAGGGCCTGAGTTGATAGCAAATGCCGAT | -0.653 | -0.278 | -0.385 | -0.392 | -1.19 | -0.457 | -0.641 | -0.337 | -0.966 | -0.393 | -0.782 | -0.386 | -0.326 | 0.337 | -0.236 | -0.563 | -0.666 | -0.469 | -0.394
TCATATAGGTAAAGGTGTAAGTCGAACGATATGA | 3.51 | 3.04 | 1.38 | 0.989 | 0.612 | 0.127 | -0.297 | 0.259 | 0.411 | 0.413 | -0.352 | 0.365 | 0.406 | 0.642 | 0.621 | -0.275 | -0.761 | 0.297 | -0.275
TAGCCTAGGTCAGATCAGGCCAGTATACGCTATA | 0.459 | 1.56 | 0.119 | -0.493 | 0.306 | 2.07 | -0.691 | 1.21 | -0.581 | 2.93 | 2.07 | 2.81 | 3.44 | -0.202 | 1.41 | 4.36 | 0.219 | 0.996 | -0.305
TCTTTTAGATCAATAGAGGTTAAGAAAGTGCGCT | 1.67 | 1.53 | 1.94 | 1.81 | 0.69 | 3.35 | 0.207 | 2.08 | -0.186 | 1.23 | 1.25 | 1.22 | 1.09 | 0.967 | 1.58 | 2.4 | -0.64 | 2.22 | 0.459
ACTAGCAGGCCAAGTTTGGGTCACTCTAACAAAG | 0.86 | 1.15 | -0.869 | -1.06 | 0.634 | 0.8 | -0.149 | 1.57 | -0.645 | 1.91 | 2.06 | 2.24 | 1.6 | -0.0163 | 0.429 | 2.39 | 1.06 | 0.395 | 0.209
GCAGACAGGTGAAACGCAGGTAACTCACGGTGGC | 1.05 | 0.811 | 0.104 | -0.094 | -0.18 | -0.51 | -0.98 | 0.0228 | -0.454 | 0.558 | -0.171 | 0.892 | 0.295 | -0.351 | 0.662 | 0.832 | -0.7 | -0.56 | -0.778
TCTTGTAGTTCAAAGGTTAAGAAAGCCGAAGCCT | 1.69 | 2.84 | 0.125 | 1.99 | 1.87 | 4.59 | 0.443 | 6.25 | 0.439 | 3.36 | 2.54 | 4.81 | 2.39 | 2.69 | 6.78 | 2.53 | -0.0884 | 3.68 | 1.9

Source: the supplement of paper PMC6555819
